Data as given in PubChem BioAssay AID624351 (Southern Research Specialized Biocontainment Screening …, 2012).
Hit rate of the full screen: of about 2,400 compounds, about 1,400 (58%) were called active. So high a share suggests a set chosen from earlier hits. Some of the results follow. Unmarked numbers belong to inactive results.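 How the source made its calls: active means inhibition of 30% or more at any tested dose; inconclusive means primary hits over the limit that were never retested; inactive means the rest.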

Assay: coupled detection enzyme interference, dose response, artefact control for MgcRacGAP inhibitor project, biochemical, coupled enzyme counter-screen (AID 624351);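 further: signal is the ADP detection kit reading of free GDP without any GAP enzyme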;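 on inhibition: 0% = median positive control wells and 100% = median negative control wells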
Settings: ADP Hunter coupled enzyme counter-screen, fluorescence, no MgcRacGAP; series mostly up to 80 µM; inhibition: at the top concentration

Row | SMILES | inhibition [%] | IC50
1 | CCOc1cc(/C=N/N2CCN(Cc3ccccc3)CC2)ccc1O |  | 78.5 µM (active)
2 | Cc1ccc(/C=C2/C(=O)c3ccc(C(=O)O)cc3C2=O)o1 | -2.01 | 
3 | Cc1ccc(C)c(-n2sc3ccc(F)cc3c2=O)c1 | 12.9 | 
4 | COC(=O)C1C(O)=C(C=Nc2ccc(N)cc2)C(=O)CC1(C)C (stereo unspecified) |  | 57.5 µM (active)
5 | COc1ccc(N2CCN(C(=O)c3ccc(CS(=O)c4cccc(Cl)c4)o3)CC2)cc1 (stereo unspecified) | 29 | 
6 | O=C(Nc1ccc(O)cc1)c1ccccc1OCc1ccccc1 |  | 44.8 µM (active)
7 | CC(=O)Nc1ccc(Oc2nc(-c3ccccn3)nc3ccccc23)cc1 |  | 26.7 µM (active)
8 | COc1cc(/C=N/NC(=O)c2nonc2C)ccc1O |  | 25.6 µM (active)
9 | C#CCOCCOCCOCCNc1nc(N2CCN(C(=O)C([C@@H](C)O)n3cc([C@@H](N)CCCCN)nn3)CC2)nc(N2CCN(C(=O)[C@H](CCCCN)n3cc(CN)nn3)CC2)n1 (stereo partly specified) | 5.73 | 
10 | COc1ccc(O)c(/C=N/NC(=O)c2c(C)nnn2-c2nonc2N)c1 | 3.93 | 
11 | O=C(N/N=C/c1ccc(N2CCOCC2)s1)c1ccc(O)cc1 |  | 25.2 µM (active)
12 | COc1ccc(OCC(O)CN2CCCC2)cc1 (stereo unspecified) | 9.45 | 
13 | COc1cccc2c3cccc(OC)c3c3[nH]cnc3c12 | 9.71 | 
14 | Nc1ccc(Nc2ccccc2)c(Cl)c1 |  | 15.9 µM (active)
15 | COc1ccc(NC2CCCN(C(=O)c3cccc(N4CCNC4=O)c3)C2)cc1 (stereo unspecified) |  | 81.2 µM (active)
16 | CC1C(=O)NN=C1C(=O)N/N=C\c1ccc(O)cc1O (stereo unspecified) |  | 37.7 µM (active)
17 | COc1cc(/C=N/NC(=S)NCCN2CCOCC2)ccc1O |  | 21.8 µM (active)
18 | COc1ccc(C(=O)CCNc2ccc3c(c2)OCCO3)cc1 | 14.2 | 
19 | CC(=O)N1CCN(c2ccc(NCc3ccco3)cc2)CC1 |  | 13.1 µM (active)
20 | COc1ccccc1N1CCN(CC(=O)c2ccc(F)cc2)CC1 | -12.8 | 
21 | C#CCOCCOCCOCCNc1nc(N2CCN(C(=O)[C@H](CCCCN)n3cc([C@@H](N)C(C)CC)nn3)CC2)nc(N2CCN(C(=O)[C@H](Cc3cc4ccccc4[nH]3)n3cc([C@@H](N)C(C)CC)nn3)CC2)n1 (stereo partly specified) | 2.45 | 
22 | Nc1c(/C=C2/C=CC(=O)C(O)=C2)c(=O)nc2sc(CC(=O)N3CCOCC3)nn12 |  | 67.8 µM (active)
23 | COc1ccccc1/C=C1/C(=O)N(c2ccccc2)N=C1C | -0.06 | 
24 | Clc1nc(NCc2cccnc2)nc(N2CCOCC2)n1 | 2.09 | 

Row | SMILES | inhibition [%] | IC50
25 | COc1cc(/C=C(\C#N)c2nc3ccccc3[nH]2)cc(OC)c1O |  | 27.1 µM (active)
26 | COCC(C)NCc1ccc(OC)c(Br)c1 (stereo unspecified) | 20.1 | 
27 | CC1CCC/C(=C\c2ccc(O)cc2)C1=O (stereo unspecified) |  | 22.3 µM (active)
28 | O=c1c2ccccc2sn1-c1cccc(Cl)c1 | 17.9 | 
29 | COc1cc(/C=C2\SC(=S)N(NC(=O)c3cccc(O)c3)C2=O)ccc1O |  | 67.5 µM (active)
30 | COc1cccc(C(=O)N2CCN(C3CCN(Cc4ccccc4)CC3)CC2)c1OC | 19.7 | 
31 | COc1ccc(CNCc2cccc(OC)c2OC)cc1Br | 18.2 | 
32 | COc1cc(/C=N/NC(=O)c2cc(-c3c(C)nn(-c4ccccc4)c3C)n[nH]2)ccc1O |  | 38.8 µM (active)
33 | COc1ccc(OC(=O)c2cc(S(=O)(=O)N3CCCC3)ccc2Cl)cc1 | 2.36 | 
34 | COc1cc(/C=N/N(C)c2ccccc2)cc(Cl)c1O |  | 37.7 µM (active)
35 | Oc1ccc(NC(=S)Nc2ccc(O)cc2)cc1 |  | 46.5 µM (active)
36 | COc1nc(Nc2ccc(O)cc2)nc(OC(C(F)(F)F)C(F)(F)F)n1 |  | 39 µM (active)
37 | C/C(=N/Nc1ccc(C(=O)O)cc1)c1ccc2c(c1)Nc1ccccc1S2 |  | 51.3 µM (active)
38 | O=C(N/N=C/c1ccc(F)cc1)c1cc(-c2ccco2)nc2ccccc12 | -10.7 | 
39 | CN(CC(=O)NCc1ccncc1)S(=O)(=O)c1ccc(Cl)cc1 | 0.47 | 
40 | COc1cc(/C=C2\C(=O)N(CCC#N)N=C2C)ccc1OCC(=O)Nc1ccccc1 | -5.99 | 
41 | COc1cc(/C=N/NC(=O)CC2C(=O)NN=C2C)ccc1O (stereo unspecified) |  | 59.1 µM (active)
42 | COc1cc(OC)c(C(=O)Nc2ccc(N(C)C)cc2)cc1OC |  | 27.2 µM (active)
43 | COc1cccc2c1C(=O)c1c(O)c3c(c(O)c1C2=O)C[C@@](O)(C(=O)CO)C[C@@H]3OC1CC(N)C(O)C(C)O1 (stereo partly specified) | 10.3 | 
44 | Cc1cc(=O)oc2c(O)c(O)ccc12 |  | 28.8 µM (active)
45 | O=C1CCCC2=C1Sc1ccc(Cl)cc1N2 |  | 65.6 µM (active)
46 | Cc1c(NC(=O)CNCc2ccc3c(c2)OCO3)c(=O)n(-c2ccccc2)n1C | 6.4 | 
47 | C/C(=N\Nc1cccc2cccnc12)c1ccc[nH]1 | 20.1 | 
48 | CCOc1ccccc1NC(=O)C(NCCN(C)C)c1ccccc1 (stereo unspecified) | 21.6 | 

Row | SMILES | inhibition [%] | IC50
49 | O=C(CN1CCc2ccccc2C1)Nc1ccccc1C(F)(F)F | 8.43 | 
50 | CCN1CCN(CC(=O)Nc2ccc(C)c(Br)c2)CC1 | 19.2 | 
51 | COc1ccc(C(=O)/C=C/c2ccc(O)cc2)cc1 |  | 42.2 µM (active)
52 | Cc1ccc2c(c1)[nH]c1c(N3CCN(Cc4ccccc4)CC3)ncnc12 |  | 45.1 µM (active)
53 | Nc1ccccc1Nc1cccc(C(F)(F)F)c1 |  | 78.3 µM (active)
54 | CC(C)Nc1ccc(Nc2ccnc3cc4ccccc4cc23)cc1 |  | 22.4 µM (active)
55 | C=CCn1c(CNc2ccccc2)nnc1SCC(=O)N/N=C/c1ccc(O)cc1O |  | 79.7 µM (active)
56 | O=C1CCCCCN1Sc1ccccc1 | 3.55 | 
57 | Fc1ccc(CNc2ccc(N3CCN(Cc4ccccc4)CC3)cc2)cc1 |  | 12.3 µM (active)
58 | Nc1cc2c(cc1N)-c1ccccc1C2 |  | 55.6 µM (active)
59 | CC(=O)c1ccc(NC(=S)Nc2ccc3[nH]c(=O)[nH]c3c2)cc1 | 8.57 | 
60 | Oc1ccc(-c2csc(Nc3ncccn3)n2)cc1 |  | 21.3 µM (active)
61 | CC(C)(C)N1C(=O)c2ccc(C(=O)Nc3ccc(O)cc3)cc2C1=O |  | 29.7 µM (active)
62 | CN(C)c1ccc(NC(=O)COC(=O)CNC(=O)c2cccs2)cc1 |  | 55.7 µM (active)
63 | Cc1cc(Br)cc(C=Nc2ccc(N3CCOCC3)cc2)c1O |  | 14.7 µM (active)
64 | COc1cc(/C=C/C(=O)OCC(=O)NC(=O)NC(C)(C)C)ccc1O |  | 62.6 µM (active)
65 | COc1cc(/C=N/NS(=O)(=O)c2ccc(C)c([N+](=O)[O-])c2)ccc1O |  | 37.1 µM (active)
66 | COc1ccc(CN2CCCN(C)CC2)c(OC)c1C | 16.2 | 
67 | CCN(CC)CCOC(=O)c1ccc(N/C=C(/C#N)c2nc(-c3ccc(OC)c(OC)c3)cs2)cc1 | 5.84 | 
68 | COc1cc(/C=C2\SC(=S)N(NC(=O)c3ccc(O)cc3)C2=O)ccc1O |  | 79.5 µM (active)
69 | Cc1ccc(N2C(S)=C(C#N)C(=O)NC2c2ccco2)cc1 (stereo unspecified) | 7.63 | 
70 | N=C1/C(=C\c2ccc(Br)o2)C(=O)N=C2SC(CC(=O)N3CCCCC3)=NN12 | 3.12 | 
71 | CCc1cc(/C(Cc2cscn2)=N\O)c(O)cc1O |  | 52.1 µM (active)
